The record followed here is PubChem BioAssay AID2718 (Broad Institute, 2010).

Hit rate of the full screen: of about 320,000 compounds, about 480 (0.15%) were called active. Roughly 1% stayed inconclusive and do not appear here. The list comes from a sample in which actives are over-represented; it also holds similar structures and randomly drawn compounds. A number with no mark means an inactive call. Rule as the data show it: active = inhibition above about 26% (passing the limit was not always enough); inconclusive = no clear call, values can overlap the other calls.

The target of the test is Histone deacetylase 3 (Homo sapiens) (UniProt O15379). Kind of test: inhibition of human HDAC3 enzyme activity – biochemical, fluorescence, cell-free homogeneous, primary screen (AID 2718). To be noted: recombinant HDAC3, fluorogenic peptide/trypsin coupled, at 8.3 µM, stronger effect = higher value.
Histone deacetylase 3 (Homo sapiens), sequence (O15379 whole entry, looked up): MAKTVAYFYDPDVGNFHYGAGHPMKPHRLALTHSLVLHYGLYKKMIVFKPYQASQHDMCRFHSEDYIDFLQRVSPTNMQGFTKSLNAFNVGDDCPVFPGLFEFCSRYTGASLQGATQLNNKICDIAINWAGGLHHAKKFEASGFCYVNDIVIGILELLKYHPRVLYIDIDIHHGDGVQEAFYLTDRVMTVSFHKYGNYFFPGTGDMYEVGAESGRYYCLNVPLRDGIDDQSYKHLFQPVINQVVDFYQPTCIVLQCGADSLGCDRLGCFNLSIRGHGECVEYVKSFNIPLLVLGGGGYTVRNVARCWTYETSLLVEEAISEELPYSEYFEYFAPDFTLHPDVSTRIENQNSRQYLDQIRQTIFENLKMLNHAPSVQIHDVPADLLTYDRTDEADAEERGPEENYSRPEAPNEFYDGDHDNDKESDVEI
With `COCCCNC(=O)CC1C[C@H](C(=O)N2CCCCC2)[C@@]2(CCc3ccccc3)c3[nH]c4ccccc4c3CCN2C1=O` (stereo partly specified), the inhibition is -3.31%.
To `COc1ccc(C(=O)n2nc(-c3ccc(C)cc3)nc2N)cc1OC` belongs 9.8%.
Then `C=CCC[C@H](Cc1ccc(F)cc1)C(=O)OC[C@@H](NC(=O)[C@@H](CC=C)CC(=O)N[C@H](CO)Cc1ccccc1)C(C)(C)C`, with 41.7% (active); and `COc1ccc(C(=O)OCc2cc(=O)n3ccsc3n2)cc1F`, with 0.474%.
Then `COc1ccc2sc(-c3ccc(S(C)(=O)=O)cc3)c(C#Cc3cncn3C)c2c1`, with -6.51%; and `Cc1cccc(C)c1Nc1nnc(SCC(=O)NCCCN2CCCC2=O)s1`, with 0.701%; and `COc1ccc(C(=O)NCc2ccccc2C)cc1S(=O)(=O)NC1CCCC1`, with 2.42%.
On to `CCC(CO)Oc1cc(NC(=O)c2cccc(F)c2)c2ncn(C(C)C)c2c1` (stereo unspecified), for which the inhibition is -0.176%.
Consider `CCN1N=C(c2ccccc2)CCC1=O`, for which the inhibition was -1.92%.
To `C=CC[C@H](CC(=O)N(CCO)Cc1ccccc1)C(=O)N[C@@H](COC(=O)[C@@H](CC=C)Cc1ccc(F)cc1)Cc1ccccc1` belongs 40.9% (active); to `O=C(N/N=C/c1ccccn1)c1ccc(S(=O)(=O)N2CCCCCC2)cc1`, -5.66%.
To `C=CC[C@H](CC(=O)NCCO)C(=O)N[C@@H](COC(=O)[C@@H](CC=C)Cc1ccc(F)cc1)Cc1c[nH]c2ccccc12` belongs 9.77%; to `CC(OC(=O)c1cc2ccccc2[nH]1)C(=O)N(C)c1ccccc1` (stereo unspecified), -8.32%.
Then `Cc1ccc(-c2nn(-c3ccccc3)cc2CN(Cc2ccccc2)C(=O)CCC(=O)O)o1`, with -11.8%; and `Cc1cccc(NC(=O)c2ccc(S(=O)(=O)N(C)c3ccccc3)cc2)n1`, with 2.21%.
As to `CN(C(=O)CSc1cccc[n+]1[O-])C1CCCCC1`, the inhibition was -0.125%.
To `C#CCOCCOCCOCCNc1nc(N2CCN(C(=O)CCCCCCCCCCNC(=O)[C@H]([C@@H](C)CC)n3cc(CCCCN=C(N)N)nn3)CC2)nc(N2CCN(C(=O)CCCCCCCCCCNC(=O)[C@H](CO)n3cc(CCCSC)nn3)CC2)n1` belongs 65% (active); to `O=C(COC(=O)c1ccc(Br)o1)NC12CC3CC(CC(C3)C1)C2`, -3.01%.
Consider `COc1ccc(OCC(=O)Nc2ccc(N3CCC(C)CC3)cc2)cc1`, for which the inhibition was 5.48%.
For the compound `Nn1c(SCC(=O)NC2CCCc3ccccc32)nnc1C1CC1` (stereo unspecified), the inhibition is 2.63%.
Then `NC[C@H](Cc1ccccc1)NCCc1cc(C(F)(F)F)cc(C(F)(F)F)c1`, with 3.54%; and `O=C(OCC(=O)N1CCCCC1)c1ccc(OC(F)(F)F)cc1`, with -7.06%.
Then `COc1ccc(S(=O)(=O)N(C)C[C@H]2Oc3c(NC(=O)Nc4ccc5c(c4)OCO5)cccc3C(=O)N([C@H](C)CO)C[C@@H]2C)cc1`, with 0.282%.
For the compound `CC1(c2ccccc2)NC(=O)N(CC(=O)N2CC(=O)Nc3ccccc32)C1=O` (stereo unspecified), the inhibition was -0.182%.
To `CCOC(=O)C1CCN(CC(=O)Nc2ccc(OC)c(S(=O)(=O)N3CCCCC3)c2)CC1` belongs 4.01%; to `C=CC[C@@H](CC(=O)N[C@H](CO)Cc1ccccc1)C(=O)N[C@@H](COC(=O)[C@@H](CC=C)Cc1ccc(F)cc1)Cc1c[nH]c2ccccc12`, 0.653%; to `O=C1CCCC(O)=C1N=Nc1ccc2ncsc2c1`, -0.0778%.
Then `CC1Sc2ccc(C(=O)NCc3ccccc3Cl)cc2NC1=O` (stereo unspecified), with 3.12%; and `CCOC(=O)C1Cn2c(nc3c(c2=O)C(C)(CC)Cc2ccccc2-3)S1` (stereo unspecified), with -2.26%.
To `CCCCCCCCCCOC(=O)Cn1c(COc2ccc(C)cc2)[n+](C)c2ccccc21` belongs 36.3% (active); to `O=C(CNC(=O)c1ccccc1F)OCC(=O)c1c[nH]c2ccccc12`, 1.43%; to `CN1C(=O)[C@H]2[C@@H](/C=C/c3ccccc3)N3C(=O)CN(Cc4ccc(-c5ccccc5)cc4)C(=O)[C@@]3(C)[C@H]2C1=O`, 6.83%.
As for `Fc1ccc2cnc(-c3ccccc3)cc2c1`, the inhibition is -0.273%.
In the case of `COc1ccccc1-c1sc2ccccc2c1C#CC1(O)CCCCC1`, the inhibition is 14.4%.
Then `COc1cc(NC(=O)COC(=O)c2cc(S(=O)(=O)N3CCOCC3)ccc2F)cc(OC)c1`, with -6.13%; and `C=CCC[C@H](Cc1ccc(F)cc1)C(=O)OC[C@@H](Cc1c[nH]c2ccccc12)NC(=O)[C@H](CC=C)CC(=O)N[C@H](CO)Cc1ccccc1`, with 6.12%.

The inhibition is the relative decrease from the control value, in per cent.
